High-throughput results from PubChem.
Shown are actives, neighbours in structure and some others; about 1.3% of the full set was active somewhere.
GALR2 blocker = blocks the human galanin receptor 2. O43603. GALR2-expressing cells, antagonist mode. inhibition, % at 4 µM. 140,000 tested, 0.39% active. AID 828;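 further: cells stimulated with galanin 1-16 at roughly its EC80; 0% = agonist challenge control and 100% = basal control without agonist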
Target sequence (O43603 whole entry, looked up): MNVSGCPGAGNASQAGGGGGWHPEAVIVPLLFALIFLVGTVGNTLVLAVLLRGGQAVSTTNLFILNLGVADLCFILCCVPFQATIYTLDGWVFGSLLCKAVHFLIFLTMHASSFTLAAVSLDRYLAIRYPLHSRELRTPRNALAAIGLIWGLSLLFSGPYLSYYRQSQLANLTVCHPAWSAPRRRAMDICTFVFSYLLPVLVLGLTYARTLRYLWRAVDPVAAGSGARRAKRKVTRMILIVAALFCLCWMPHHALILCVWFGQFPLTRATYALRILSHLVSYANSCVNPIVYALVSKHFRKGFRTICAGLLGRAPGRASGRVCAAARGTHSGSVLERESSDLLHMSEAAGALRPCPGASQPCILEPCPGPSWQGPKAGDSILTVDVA
Phagocyt inh = macrophage phagocytosis inhibition; J774A.1 macrophage IgG-bead phagocytosis, imaging; inhibition, % at 5 µM; 110,000 tested, 0.07% active; AID 1029;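 active means inhibition above the mean of the plate negative controls plus 5 SD, cut at about 13% in these data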;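 further: phagocytic index as fraction of beads internalized from green versus red external bead signal; plate controls were DMSO negative control for no effect and cytochalasin-D positive control for full effect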
S1P2 agonist = S1P2 (human) receptor agonism | AID 729 | activation, % at 4.5 µM | S1P2-expressing cell line, agonist reporter read-out | O95136 | 97,000 tested, 0.46% active; in the data active means activation above about 16%;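 further: 0% = vehicle low control and 100% = maximal reference agonist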
Target sequence (O95136 whole entry, looked up): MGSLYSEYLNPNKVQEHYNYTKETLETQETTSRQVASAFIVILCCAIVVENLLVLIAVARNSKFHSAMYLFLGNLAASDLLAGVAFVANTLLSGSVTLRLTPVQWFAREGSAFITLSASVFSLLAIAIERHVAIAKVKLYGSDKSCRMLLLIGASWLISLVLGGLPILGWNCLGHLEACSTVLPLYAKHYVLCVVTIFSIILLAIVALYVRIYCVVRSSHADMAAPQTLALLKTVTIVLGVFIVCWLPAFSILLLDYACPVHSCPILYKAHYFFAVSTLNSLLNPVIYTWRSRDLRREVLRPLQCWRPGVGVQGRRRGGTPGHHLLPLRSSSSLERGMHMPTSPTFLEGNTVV
GALR2 agonist = agonists of human galanin receptor 2 (GALR2); O43603; GALR2-expressing cells, agonist activation read-out; activation, % (no concentration beside the values); 140,000 tested, 0.48% active; AID 803; in the data active means activation above about 5%, passing the limit was not always enough;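 further: 0% = vehicle buffer wells and 100% = reference agonist at full effect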
S1P2 blocker = blocks the human S1P2 receptor. cell-based S1P2 antagonist assay, inhibition at 5 uM. inhibition, % at 5 µM. 97,000 tested, 0.21% active. AID 736; in the data active means inhibition above about 45%;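 further: CRE beta-lactamase reporter cells expressing human S1P2 stimulated with S1P; 0% = agonist at EC80 alone and 100% = agonist plus reference antagonist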
Calb biofilm kill = kills Candida albicans biofilms. AID 834. inhibition, % at 6 µM. C. albicans biofilm + clotrimazole, Alamar Blue. 85,000 tested, 0.14% active;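 active means inhibition above 20%; inactive means inhibition below 20%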;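 further: preformed 24 hr biofilms exposed to compound for 48 hr; 0% = biofilm without compound and 100% = blank killed by clotrimazole plus chlorhexidine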
GALR2 blk conf = GALR2 (human) antagonism confirmed | AID 866 | shares compounds with GALR2 blocker | GALR2-expressing cells, antagonist mode, inhibition | inhibition, % at 4 µM | 480 tested, 60% active;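 further: cells stimulated with galanin at about its EC80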
BLA inhib ctr = inhibits beta-lactamase reporter in GALR2 antagonist counterscreen. shares compounds with GALR2 blocker. CHO NFAT-BLA reporter, beta-lactamase FRET, thapsigargin-stimulated. inhibition, % at 4.2 µM. 480 tested, 36% active. AID 867;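 active means inhibition above the mean inhibition across tested compounds plus 3 SD, cut at about 27% in these data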;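 further: 0% = 500 nM thapsigargin stimulated wells and 100% = unstimulated BSA only wells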
* hit, by the source's call; nt = no result given. Unless noted, no stated cut-off is given here; in the data, active means inhibition above about 27%; inactive means the rest.

SMILES	GALR2 blocker	Phagocyt inh	S1P2 agonist	GALR2 agonist	S1P2 blocker	Calb biofilm kill	GALR2 blk conf	BLA inhib ctr
Cc1cc(/C=N/n2cnnc2)c(C)n1-c1ccc(OCc2ccc(Cl)cc2)cc1	44.6*	1.9	-6.8	0.7	76.7*	5.5	40.2*	18.6
C#CC(=O)N(c1ccc(OC)c(OC)c1)C(C(=O)NC1CCCC1)c1cccs1 (stereo not drawn)	41.4*	0.4	-12.3	-1.7	34.8	nt	53.6*	50.8*
N#C[C@@H]1[C@@H]2C(=O)N(c3ccc4c(c3)OCCO4)C(=O)[C@@H]2C2c3ccccc3C=CN21 (stereo partly drawn)	-2.2	nt	-9.1	-2.4	15.6	5.1	nt	nt
N#C/C(=C\c1ccc(OC(=O)c2cccs2)cc1)c1nc2ccccc2[nH]1	-7.7	15.4	nt	-1.5	nt	nt	nt	nt
CCC(=O)N1CCc2cc(S(=O)(=O)NC(Cc3ccccc3)C(=O)NC3CCCCC3)ccc21 (stereo not drawn)	17.1	-0.4	nt	-2.2	nt	-2.7	nt	nt
CNC(=O)NC(=O)C(C)OC(=O)c1c2c(nc3ccccc13)/C(=C/c1cccs1)CC2 (stereo not drawn)	48.5*	-4.7	nt	6.6*	nt	nt	41.2*	48.4*
CCOc1ccc(CNC(=O)C2CCN(S(=O)(=O)CC)CC2)cc1OC	-4.9	nt	-6.1	-1.4	1.9	-1.9	nt	nt
O=C(/C=C/c1ccc(Cl)c([N+](=O)[O-])c1)Nc1cccc(NC(=O)c2ccco2)c1	6.2	5.8	nt	-2.0	nt	nt	nt	nt
C=CCn1c(=N)c(C#N)cc2c(=O)n3ccccc3nc21	-6.5	nt	9.0	6.0	-58.1	3.0	nt	nt
O=C(Cn1c(=O)n(CC2CCCO2)c(=O)c2ccccc21)c1ccc(Cl)c(Cl)c1 (stereo not drawn)	-1.8	-0.7	-5.2	-0.2	-6.5	5.2	nt	nt
CC[C@@H](NS(=O)(=O)c1ccc(C)cc1)C(=O)Oc1ccc2c3c(c(=O)oc2c1)CCC3	-27.2	-7.7	nt	0.6	nt	nt	nt	nt
CCOC(=O)c1c(N)sc(-c2ccccc2)c1C	0.0	nt	-2.3	-2.4	-7.7	-0.2	nt	nt
Cc1cccc(NC2(C(F)(F)F)N=C(c3ccccc3)NC2=O)n1 (stereo not drawn)	1.4	nt	-3.5	-2.4	2.7	nt	nt	nt
COc1cc2nc(SCc3ccc(Cl)cc3Cl)n(Cc3cccs3)c(=N)c2cc1OC	-12.3	nt	-6.0	-1.9	16.2	nt	nt	nt
CC(C)c1c(C#N)c(N)nc(SCC(=O)c2cc3ccccc3oc2=O)c1C#N	1.7	-0.6	nt	1.5	nt	8.7	nt	nt
c1ccc(CN2CCN(C3=Nc4cccc5cccc3c45)CC2)cc1	-0.8	nt	-0.8	-2.7	4.1	4.4	nt	nt
Cc1ccc(S(=O)(=O)Nc2cccc3cccnc23)cc1	8.4	-0.1	-4.0	0.2	-13.7	8.0	nt	nt
Cc1cc(C)nc(SCc2ccc(C(=O)N/N=C/c3cccc(O)c3O)cc2)n1	28.3*	-3.3	nt	-1.1	nt	nt	22.3	27.8*
Cc1nc2cc3nc(C)sc3cc2s1	2.2	1.6	nt	-0.3	nt	3.4	nt	nt
Oc1ccc(Nc2nc3ccccc3nc2Nc2ccc(O)cc2)cc1	31.8*	-0.1	-0.7	0.1	20.6	0.9	33.5*	32.9*
COc1ccc2c(c1)c1nnc(SC)nc1n2C	5.6	nt	5.1	-0.7	-5.0	13.7	nt	nt
N#Cc1ccc(-c2ccccc2)nc1SCC(=O)c1cc2ccccc2oc1=O	38.4*	0.7	-7.2	-0.8	30.5	nt	20.8	19.5
Cc1ccc(-c2csc(NC(=O)C3=NN(c4ccccc4)C(=O)CC3)n2)cc1	28.3*	nt	nt	-0.6	nt	nt	20.0	4.9
Clc1cccc(Cl)c1/C=C/c1nc2ccccc2[nH]1	27.4*	-3.8	-3.7	-1.2	-5.0	nt	29.1*	11.7
Cc1ccc(C(C)C)c(OCCN2C(=O)NC(C)(C)C2=O)c1	-14.4	2.6	1.5	-1.5	-8.6	0.6	nt	nt
SMILES	GALR2 blocker	Phagocyt inh	S1P2 agonist	GALR2 agonist	S1P2 blocker	Calb biofilm kill	GALR2 blk conf	BLA inhib ctr
c1ccc(-n2nnnc2Oc2cccc3cccnc23)cc1	-1.4	-0.1	-9.4	-3.1	16.4	-0.2	nt	nt
COc1cc2nc(C)sc2cc1SC	27.0*	-0.2	nt	-1.4	nt	8.2	8.1	4.5
Cc1cccc(C(=O)Nc2ccc(C(=O)/C=C/c3cccnc3)cc2)c1	31.1*	-0.2	nt	-0.3	nt	nt	31.9*	7.1
CCCCOc1ccc(Br)cc1CSC(=N)N	36.3*	0.6	nt	-0.2	nt	nt	36.7*	65.6*
CC(=O)c1ccc(N2CCN(C(=O)COc3ccc(F)cc3)CC2)c(F)c1	28.4*	-1.0	nt	-1.7	nt	7.2	8.2	-2.3
CCC(NC(=O)Nc1nnc(C(F)(F)F)s1)(C(F)(F)F)C(F)(F)F	58.9*	-4.6	-4.9	4.3	74.8*	4.7	39.4*	16.2
COc1coc(C(O)CN)cc1=O (stereo not drawn)	3.4	-2.9	nt	-2.7	nt	nt	nt	nt
O=S(=O)(NCc1ccncc1)c1ccc(Br)s1	36.7*	-1.6	nt	-1.5	nt	8.6	44.0*	8.0
O=[N+]([O-])c1ccc(/C=C/c2nc3ccc([N+](=O)[O-])cc3[nH]2)cc1	7.0	-9.0	nt	0.5	nt	nt	nt	nt
Cc1cc(NO)c(C(C)C)cc1N=O	2.9	-5.8	nt	-1.3	nt	nt	nt	nt
CC(=O)C(=Nc1ccccc1Cl)NNc1ccc(Cl)cc1	27.6*	nt	-4.5	-2.0	-31.3	nt	13.9	0.0
O=C(OCc1cnc(Cl)s1)c1ccccc1Cl	0.0	nt	-2.5	-1.5	14.7	nt	nt	nt
Cc1ccc2nc(/C(C#N)=C\c3ccc(N4CCOCC4)o3)[nH]c2c1	28.6*	nt	0.0	-0.4	-26.8	2.1	23.1	6.3
CC(CN(C)Cc1ccccc1)OC(=O)c1cccc(F)c1 (stereo not drawn)	5.1	8.6	nt	0.9	nt	nt	nt	nt
N#C/C(=C\c1cccs1)c1nc2ccccc2[nH]1	32.5*	-3.0	nt	-1.1	nt	nt	30.2*	8.0
Cc1ccc(/C(C#N)=C\c2ccc(N3CCOCC3)o2)cc1	43.9*	1.0	-7.5	-2.2	50.6*	nt	15.0	21.5
CCCNC(=O)c1ccc2c(c1)ncn2-c1ccccc1OC	27.9*	-5.1	nt	-1.2	nt	0.3	13.5	4.7
COc1ccc(N2CCN(CCNC(=O)CCNS(=O)(=O)c3cccs3)CC2)cc1	15.2	-0.1	nt	-1.7	nt	4.6	nt	nt
CCCCNC(=O)COC(=O)c1c2c(nc3ccccc13)/C(=C/c1cccs1)CC2	27.3*	13.1	nt	8.0*	nt	nt	41.4*	50.9*
CNc1nc2cc([N+](=O)[O-])c([N+](=O)[O-])cc2nc1NC	54.1*	-9.4	nt	-2.4	nt	nt	64.8*	9.6
CCc1cccc(CC)c1NC(=O)COC(=O)c1ccc2c(c1)S(=O)(=O)c1ccccc1C2=O	-6.2	-8.1	nt	-0.7	nt	nt	nt	nt
c1cnc2c(c1)ccc1cccnc12	36.2*	nt	nt	-2.3	nt	nt	48.4*	-1.6
O=S(=O)(Nc1cc(Sc2cccc3cccnc23)c(O)c2ccccc12)c1ccccc1	31.2*	-2.7	nt	0.4	nt	nt	23.9	9.9
CC(C)CNC(=S)N1CCN(C)CC1	-1.5	0.7	-5.7	-1.5	32.2	nt	nt	nt
O=C(Nc1ccc(-c2nc3ccccc3o2)c(O)c1)c1cc(-n2cnnc2)ccc1Cl	-7.7	-1.3	3.1	0.6	-7.7	-0.5	nt	nt
